# Assay results: PubChem BioAssay (Tox21)
# Unmarked numbers belong to inactive results. Records with an inconclusive call do not appear. A call without a number means that no potency is given here. Calls of active or inactive are those of the source. Unless noted, the call rests on the fitted dose curve; in most records, active means well fitted curve in the direction sought with a large enough effect in the repeat runs; inconclusive means weak or mixed curves; inactive means no such curve, though single readings can be large; an effect the other way counts as inactive or inconclusive.
# How the values were obtained:
# [1] = A CellTox Green Cytotoxicity Assay to monitor cytotoxicity in HepG2 cells - 8 hour (AID 1224890); further: nearly all actives have a fitted effect of over 45% in size
# In short: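 Fluorescent DNA-binding dye, 600 HepG2 cells/well, 5 h preincubation then compound in DMSO; same plates read at 0–40 h, 37 C.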
# [2] = qHTS assay to identify small molecule antagonists of the estrogen receptor alpha (ER-alpha) signaling pathway using the BG1 cell line in the presence of 0.1 nM 17-beta-estradiol - cell viability counter screen (AID 1259241); further: nearly all actives have a fitted effect of over 40% in size
# In short: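 CellTiter-Fluor read (30 min, 37C) on ER-alpha/ERE-luc VM7Luc4E2 cells; 22 hr compound treatment; agonist 0.1 nM E2 final; same-well multiplex.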
# [3] = qHTS assay to identify small molecule antagonists of the androgen receptor (AR) signaling pathway using the MDA cell line in the presence of 0.5 nM R1881 - cell viability counter screen (AID 1259242); further: nearly all actives have a fitted effect of over 45% in size
# In short: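 Human breast carcinoma MDA-kb2 cells, cultured without CO2, receive compounds alongside 0.5 nM (final) R1881 agonist. After 16 hr at 37C, viability is taken as live-cell protease signal.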
# [4] = qHTS assay to identify small molecule phospholipidosis (PLD) inducers (AID 1259344; active means well fitted curve in the direction sought with a large enough effect; an effect the other way counts as inactive or inconclusive)
# In short: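 Phospholipid accumulation was scored by imaging: fixed, Hoechst-counterstained HepG2 cells stained with LipidTOX Red after 24 h compound exposure at 37 C. Read-outs were pit count and pit intensity per well or per cell, with amiodarone and DMSO controls.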
# [5] = qHTS assay to identify small molecule HDAC inhibitors (AID 1259364); further: potency means the concentration at half of the fitted maximal effect;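 further: wild-type HCT-116 cells with endogenous class I/II HDAC activity; nearly all actives have a fitted effect of over 45% in size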; on activity change, negative = inhibition: top concentration of the series differs between compounds
# In short: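 After a 2 hr compound incubation (37C, 5% CO2), HCT-116 cells seeded at 1,500/well the day before received HDAC-Glo reagent; signal read as luminescence after 30 min at room temperature.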
# [6] = qHTS assay to identify small molecule HDAC inhibitors - cell viability counter screen (AID 1259365); further: series mostly up to about 92 µM; nearly all actives have a fitted effect of over 50% in size
# In short: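 To flag cytotoxic hits, 1,500 wild-type HCT-116 cells per well, plated the day before, receive test compounds for 2hr at 37 C before CellTiter-Glo reagent and a luminescence read.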
# [7] = qHTS assay to identify small molecule agonists of the sonic hedgehog signaling (Shh) pathway - cell viability counter screen (AID 1259366); further: nearly all actives have a fitted effect of over 50% in size
# In short: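 Fluorescence from CellTiter-Fluor reports live cells in this counter screen. NIH/3T3-derived Gli1-Luc reporter cells receive test compounds for 24hr at 37C; reagent goes in at 23hr.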
# [8] = qHTS assay to identify small molecule antagonists of the sonic hedgehog signaling (Shh) pathway - cell viability counter screen (AID 1259367); further: nearly all actives have a fitted effect of over 55% in size
# In short: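 Viability was read by CellTiter-Fluor fluorescence in the same wells, reagent added 23 hr into compound treatment and incubated 1 hr at 37C. The 3T3 Gli1-Luc reporter cells (2,000/well) received conditioned medium after compound and ran 24 hr.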
# [9] = molecular target: Androgen receptor (Homo sapiens) (UniProt P10275); assay: qHTS assay to identify small molecule antagonists of the androgen receptor (AR) signaling pathway using the MDA cell line in the presence of 0.5 nM R1881 (AID 1259243); further: nearly all actives have a fitted effect of over 50% in size
# In short: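 Cells: MDA-kb2 (MMTV-luc). Stimulus: 0.5 nM R1881. Time: 16 hr, 37C, no CO2. Detection: ONE-Glo luminescence after 30 min at RT.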
# [10] = molecular target: Estrogen receptor (Homo sapiens) (UniProt P03372); assay: qHTS assay to identify small molecule antagonists of the estrogen receptor alpha (ER-alpha) signaling pathway using the BG1 cell line in the presence of 0.1 nM 17-beta-estradiol (AID 1259244); further: nearly all actives have a fitted effect of over 50% in size
# In short: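 Seeding of stripped-serum-adapted VM7Luc4E2 cells, 24 h attachment, compound transfer, then 0.1 nM final 17beta-estradiol; after 22 h incubation, ONE-Glo reagent and luminescence reading.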
# Chain of Estrogen receptor (Homo sapiens) (P03372 whole entry, looked up): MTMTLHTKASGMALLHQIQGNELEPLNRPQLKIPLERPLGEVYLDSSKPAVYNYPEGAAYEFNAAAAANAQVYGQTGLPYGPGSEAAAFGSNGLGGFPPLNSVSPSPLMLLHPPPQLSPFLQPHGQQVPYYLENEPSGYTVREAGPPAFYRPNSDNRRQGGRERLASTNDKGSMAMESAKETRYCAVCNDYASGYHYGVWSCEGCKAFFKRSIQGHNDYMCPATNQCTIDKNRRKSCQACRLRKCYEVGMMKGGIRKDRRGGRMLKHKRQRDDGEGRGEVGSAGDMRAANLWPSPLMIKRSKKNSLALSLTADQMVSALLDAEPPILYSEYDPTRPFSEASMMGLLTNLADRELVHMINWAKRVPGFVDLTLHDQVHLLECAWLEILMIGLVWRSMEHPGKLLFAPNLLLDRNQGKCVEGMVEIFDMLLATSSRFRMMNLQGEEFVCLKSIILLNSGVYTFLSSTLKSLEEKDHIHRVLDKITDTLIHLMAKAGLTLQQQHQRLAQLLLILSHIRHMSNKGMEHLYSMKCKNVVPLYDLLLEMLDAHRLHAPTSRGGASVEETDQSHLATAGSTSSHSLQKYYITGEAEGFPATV
# Chain of Androgen receptor (Homo sapiens) (P10275 whole entry, looked up): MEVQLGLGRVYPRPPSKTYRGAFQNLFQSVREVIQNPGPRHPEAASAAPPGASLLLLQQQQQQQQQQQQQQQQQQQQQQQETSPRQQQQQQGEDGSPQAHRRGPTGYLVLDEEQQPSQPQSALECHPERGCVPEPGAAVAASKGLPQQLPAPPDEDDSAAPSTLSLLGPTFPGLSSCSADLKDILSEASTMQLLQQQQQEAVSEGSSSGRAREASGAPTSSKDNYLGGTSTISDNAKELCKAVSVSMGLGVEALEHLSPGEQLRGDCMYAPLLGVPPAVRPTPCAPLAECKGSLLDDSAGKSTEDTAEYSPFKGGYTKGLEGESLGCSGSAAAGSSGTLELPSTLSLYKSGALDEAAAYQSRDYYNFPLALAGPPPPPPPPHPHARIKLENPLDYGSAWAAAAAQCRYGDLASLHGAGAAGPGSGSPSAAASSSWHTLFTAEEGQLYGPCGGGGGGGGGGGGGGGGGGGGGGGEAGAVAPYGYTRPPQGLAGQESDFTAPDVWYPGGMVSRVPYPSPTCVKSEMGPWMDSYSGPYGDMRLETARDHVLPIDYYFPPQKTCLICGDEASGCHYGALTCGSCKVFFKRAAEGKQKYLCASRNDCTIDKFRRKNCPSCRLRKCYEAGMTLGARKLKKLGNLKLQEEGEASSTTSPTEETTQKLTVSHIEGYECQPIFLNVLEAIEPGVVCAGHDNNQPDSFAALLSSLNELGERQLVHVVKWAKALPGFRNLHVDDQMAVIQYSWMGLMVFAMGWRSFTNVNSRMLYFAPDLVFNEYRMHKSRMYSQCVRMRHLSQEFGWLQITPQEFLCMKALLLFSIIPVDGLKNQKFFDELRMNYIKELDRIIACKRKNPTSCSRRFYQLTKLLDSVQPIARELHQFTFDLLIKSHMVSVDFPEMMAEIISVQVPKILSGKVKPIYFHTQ
smiles,measurement,setting,value
CCCCN1C[C@H](O)[C@@H](O)[C@H](O)[C@H]1CO,Potency,[1],inactive
same,Potency,[2],inactive
same,outcome,[3],inactive
same,outcome,[4],inactive
same,Potency,[5],inactive
same,outcome,[6],inactive
same,Potency,[7],inactive
same,Potency,[8],inactive
CCOC(=O)NCCC[Si](OCC)(OCC)OCC,Potency,[1],inactive
same,Potency,[2],inactive
same,outcome,[3],inactive
same,Potency,[5],inactive
same,outcome,[6],inactive
same,Potency,[7],inactive
CCCCCCCCOC(=O)CCCCCCCCC(=O)OCCCCCCCC,Potency,[1],inactive
same,Potency,[2],inactive
same,outcome,[3],inactive
same,Potency,[5],inactive
same,outcome,[6],inactive
same,Potency,[7],inactive
same,Potency,[8],inactive
CC(=O)Nc1ccc(C)c(Cl)c1,Potency,[1],inactive
same,Potency,[2],inactive
same,outcome,[3],inactive
same,Potency,[5],inactive
same,outcome,[6],inactive
same,Potency,[7],inactive
same,Potency,[8],inactive
CC1CN(c2ccccc2)NC1=O (centres undefined),Potency,[1],inactive
same,Potency,[2],inactive
same,outcome,[3],inactive
same,Potency,[5],24.3 µM (active)
same,outcome,[6],inactive
same,Potency,[7],inactive
same,Potency,[8],inactive
CCC1(C)NC(=O)NC1=O (centres undefined),Potency,[1],inactive
same,Potency,[2],inactive
same,outcome,[3],inactive
same,Potency,[5],inactive
same,outcome,[6],inactive
same,Potency,[7],inactive
same,Potency,[8],inactive
COC(=O)c1ccc(OC)cc1,Potency,[1],inactive
same,Potency,[2],inactive
same,outcome,[3],inactive
same,Potency,[5],inactive
same,outcome,[6],inactive
same,Potency,[7],inactive
same,Potency,[8],inactive
OCCN1CCN(CCO)CC1,Potency,[1],inactive
same,Potency,[2],inactive
same,outcome,[3],inactive
same,Potency,[5],inactive
same,outcome,[6],inactive
same,Potency,[7],inactive
Nc1ccc2ccccc2c1S(=O)(=O)O,Potency,[1],inactive
same,Potency,[2],inactive
same,outcome,[3],inactive
same,Potency,[5],inactive
same,outcome,[6],inactive
same,Potency,[7],inactive
same,Potency,[8],inactive
Cc1cc2nc(N)sc2cc1C,Potency,[1],inactive
same,Potency,[2],inactive
same,Potency,[9],inactive
same,Potency,[5],0.276 µM (active)
same,outcome,[6],inactive
same,Potency,[7],inactive
same,Potency,[8],inactive
O=c1oc2c(O)c(O)cc3c(=O)oc4c(O)c(O)cc1c4c23,cytotoxicity increase,[1],-1.27% [at 15.8 µM]
same,"activity change, negative = cytotoxicity",[2],3.69% [at 19 µM]
same,"activity change, negative = inhibition",[10],1.12% [at 19 µM]
same,outcome,[4],inactive
same,"activity change, negative = inhibition",[5],-0.133% [at 19 µM]
same,"activity change, negative = cytotoxicity",[6],2.83% [at 19 µM]
same,"viability change, negative = cytotoxic",[7],-17.2% [at 19 µM]
same,"viability change, negative = cytotoxic",[8],1.3% [at 19 µM]
C=CCCC=C,Potency,[1],inactive
same,Potency,[2],inactive
same,outcome,[3],inactive
same,Potency,[5],inactive
same,Potency,[7],inactive
C1CSCCS1,Potency,[1],inactive
same,Potency,[2],inactive
same,outcome,[3],inactive
same,Potency,[5],inactive
same,outcome,[6],inactive
same,Potency,[7],inactive
same,Potency,[8],inactive
